{
  "source": "PubChem BioAssay (EPA / NIEHS)",
  "note": "The source made the active and inactive calls. Rule for the calls: active = hit-call score of the fitted dose curve at least 0.9, where 1 is the maximum; inactive = score below 0.9.",
  "data": [
    {"read-out": "Tissue Factor, F3 (gene 2152)", "test": "BSK_LPS_TissueFactor: BioMAP Diversity Plus: LPS Assay for Tissue Factor Biomarker Activity (AID 2283084)", "settings": "primary human HUVEC with PBMC; actives raise or lower the signal", "summary_of_the_method": "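HUVEC/PBMC co-culture, LPS-activated; CD142 ELISA read 24 h post-dose; bidirectional curve fit vs DMSO negative control.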", "values": [
      {"smiles": "CN(C)C(=O)Cl", "outcome": "inactive"},
      {"smiles": "CCC(C)(C)c1ccc(O)cc1", "outcome": "inactive"},
      {"smiles": "CCOP(=S)(OCC)SCn1nnc2ccccc2c1=O", "outcome": "inactive"},
      {"smiles": "c1cc2c3c(cccc3c1)CC2", "outcome": "inactive"},
      {"smiles": "O=c1ssc(Cl)c1Cl", "AC50": "8.4 µM (active)"},
      {"smiles": "O=S(=O)(F)C(F)(F)C(F)(F)C(F)(F)C(F)(F)C(F)(F)C(F)(F)C(F)(F)C(F)(F)F", "outcome": "inactive"},
      {"smiles": "CCOP(=S)(S)OCC", "outcome": "inactive"},
      {"smiles": "OCC(F)(F)OC(F)(F)C(F)(F)OC(F)(F)CO", "outcome": "inactive"},
      {"smiles": "ClC(Cl)(Cl)c1ccccc1", "outcome": "inactive"},
      {"smiles": "CC(Cc1ccc(OCC(=O)O)cc1)NCC(O)c1csc(C(F)(F)F)n1", "note": "(stereo not drawn)", "outcome": "inactive"},
      {"smiles": "CC(C)(C)c1ccc(O)cc1", "outcome": "inactive"},
      {"smiles": "O=C(O)C(F)(F)OC(F)(F)C(F)(F)OC(F)(F)C(=O)O", "outcome": "inactive"},
      {"smiles": "c1ccc(OP(Oc2ccccc2)Oc2ccccc2)cc1", "outcome": "inactive"},
      {"smiles": "OCC1CO1", "note": "(stereo not drawn)", "outcome": "inactive"},
      {"smiles": "NC(=O)C(F)(F)C(F)(F)F", "outcome": "inactive"},
      {"smiles": "O=[N+]([O-])c1ccccc1", "outcome": "inactive"},
      {"smiles": "Nc1ccc(Cl)cc1", "outcome": "inactive"},
      {"smiles": "O=[N+]([O-])c1ccc(Cl)c(Cl)c1", "outcome": "inactive"},
      {"smiles": "CCOP(=S)(Oc1ccc([N+](=O)[O-])cc1)c1ccccc1", "note": "(stereo not drawn)", "outcome": "inactive"},
      {"smiles": "CC(C)(C)OOC(C)(C)C", "outcome": "inactive"},
      {"smiles": "CCCCN(CCCC)N=O", "outcome": "inactive"},
      {"smiles": "Cc1ccc(O)cc1C", "outcome": "inactive"},
      {"smiles": "O=C(O)C(Cl)Cl", "outcome": "inactive"},
      {"smiles": "c1nc[nH]n1", "outcome": "inactive"},
      {"smiles": "c1ccc2c(c1)Nc1ccccc1S2", "outcome": "inactive"},
      {"smiles": "COP(=O)(CCC(=O)NCO)OC", "outcome": "inactive"},
      {"smiles": "CCOS(=O)(=O)OCC", "outcome": "inactive"},
      {"smiles": "Nc1ccc([N+](=O)[O-])cc1Cl", "outcome": "inactive"}
    ]}
  ]
}
